Screening results: PubChem BioAssay, DiRusso Lab, Biochemistry Department, University of Nebraska
The entries come from a sample that favours hits as a whole.
Chlamy TAG – inducers of TAG accumulation in Chlamydomonas, primary screen, qHTS, Chlamydomonas reinhardtii. AID 1159537, 2015. 0.84% of 44,000 active. calls only at 10 µM (by protocol). Nile Red fluorescence, 72 h; call rule not given here;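 also: hits raise Nile Red signal meaning more stored TAG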
Numbers without * were called inactive; i = inactive; + = active, no number.

SMILES	Chlamy TAG
O=[N+]([O-])c1ccc(CNC2CCCC2)cc1	+
Cc1c(NC(=O)C23CC4CC(CC(C4)C2)C3)c(=O)n(-c2ccccc2)n1C	i
CC(=O)c1ccc(NC(=O)C23CC4CC(C2)CC(C(=O)Nc2ccc(C(C)=O)cc2)(C4)C3)cc1	i
O=C(c1cccc([N+](=O)[O-])c1)c1ccc2c(c1)C(=O)N(Cc1cccnc1)C2=O	i
O=C(O)c1ccc(CSCc2ccc(C(=O)O)o2)o1	i
CC1CN(CC(O)COc2ccc(C(C)(C)C)cc2)CC(C)O1 (stereo unspecified)	+
CCCC(=O)Nc1ccccc1NC(=O)c1ccc(Br)o1	i
Cc1ccc(OCCCCN2CCCCC2)cc1	i
CC1CCCCC1NCc1ccc([N+](=O)[O-])cc1 (stereo unspecified)	i
O=C(CCC1CCCCC1)NCc1ccc2c(c1)OCO2	i
Cc1c(Cl)cccc1NC(=O)C(=O)NCC(C)C	i
Cc1c(NC(=O)c2ccco2)cccc1-c1nc2cc(Cl)ccc2o1	i
Clc1cccc(CN2CCC(N3CCCCCC3)CC2)c1	i
COc1ccc(OC)c(NC(=O)c2c(-c3ccccc3)noc2C)c1	i
CCOc1ccc(C(=O)Nc2ccccn2)cc1[N+](=O)[O-]	i
C=C(C)CN(CC)C(=O)C1CCN(CC2CC=CCC2)CC1 (stereo unspecified)	+
Cc1cccc(-c2nnc(NC(=O)Nc3ccc(F)cc3)s2)c1	i
Cc1ccccc1C(=O)Nc1ccc([N+](=O)[O-])cc1	i
CCN(CC)C(=O)c1ccc(-c2nnc(N3CCCCC3)c3ccccc23)cc1	i
CCOc1cccc(OCCN2CCOCC2)c1	i
Cc1ccccc1C(=O)Nc1cccc(NC(=O)c2ccc(C)c([N+](=O)[O-])c2)c1	i
Cc1cc(C)c(C(N)=O)c(Nc2ccccc2Cl)n1	i
O=C(Cc1ccc(Cl)cc1)Nc1ccc(N2CCN(C(=O)c3ccccc3)CC2)cc1	i
COc1ccc(CCNC(=O)c2ccoc2C)cc1OC	i
Cc1ccc(Cn2cnc3c(cnn3-c3ccccc3)c2=O)c(C)c1	+
SMILES	Chlamy TAG
CCOC(=O)N1CCN(Cc2ccc(SC)cc2)CC1	i
COc1cc(Br)c(S(=O)(=O)N2CCN(c3ccc(C)c(C)c3)CC2)cc1OC	i
CCOc1cccc(CN2CCC(C(=O)N[C@H](C)c3ccccc3)CC2)c1O	i
COc1ccc(CNCc2ccc(C)cc2)c(OC)c1	+
O=C(Nc1c(C(=O)N2CCCCC2)cnn1-c1ccccc1)c1ccccc1Br	i
COc1ccc(OC)c(NC(=O)c2ccco2)c1	i
Cc1ccc(C(=O)c2ccc(N3CCN(C(=O)c4cccs4)CC3)c(F)c2)cc1C	i
CCOc1ccc(S(=O)(=O)N(CC(=O)Nc2ccc(OC)cc2)c2ccccc2)cc1	i
CC(=O)Nc1ccc(OCC(=O)Nc2cc(Cl)cc(Cl)c2)cc1	+
CN1CCC(N(C)Cc2coc3ccccc3c2=O)CC1	i
CC(C)(Oc1ccc(Cl)cc1)C(=O)N1CCN(c2ccccn2)CC1	i
C1CCCCCCC1	i
COc1ccccc1CN1CCN(Cc2ccc3c(c2)OCO3)CC1	i
CCCCNc1cc(C)nc(N2CCOCC2)n1	+
COc1ccc(CC(=O)Nc2ccccc2[N+](=O)[O-])cc1OC	i
O=C(Nc1ccc(Br)cc1)c1cccs1	i
COc1cc([N+](=O)[O-])ccc1NC(=O)c1ccccc1F	i
COc1cccc(C(=O)Nc2ccc3oc(-c4ccc(F)cc4)nc3c2)c1	i
COc1ccc(-c2noc(COc3ccc(Br)cc3C)n2)cc1OC	i
Cc1ccc(C)c(NC(=O)c2ccc(N(Cc3ccccc3Cl)S(C)(=O)=O)cc2)c1	i
Cc1ccc(C(=O)Nc2ccc3oc(-c4ccncc4)nc3c2)cc1C	+
COc1cc(C(=O)Nc2ccc(S(=O)(=O)N3CCCCC3C)cc2)cc(OC)c1OC (stereo unspecified)	i
O=C(Nc1ccc(N2CCOCC2)c(Br)c1)c1ccc(F)cc1	i
c1ccc(CCN2CCN(Cc3ccccc3)CC2)cc1	i
O=S(=O)(c1ccc(F)cc1)N1CCN(C2CCCC2)CC1	i
SMILES	Chlamy TAG
CCc1nnc(NC(=O)c2cc(OC)c(OC)c(OC)c2)s1	i
CCN1CCN(C2CCC(c3ccccc3)CC2)CC1 (stereo unspecified)	+
O=S(=O)(c1ccc(F)cc1)N1CCN(C2CCCCC2)CC1	+
COc1cc(C(=O)Nc2ccc(F)c(Cl)c2)c([N+](=O)[O-])cc1OC	i
O=C(CCN1CCOCC1)NC12CC3CC(CC(C3)C1)C2	i
CC(C)NC(=O)c1ccccc1NC(=O)c1ccccc1	i
CC(C)(C)c1ccc(C(=O)N2CCCCCC2)cc1	i
C1CCN(C2CCN(C3C4CC5CC(C4)CC3C5)CC2)CC1 (stereo unspecified)	i
Cc1cccc(OCC(=O)Nc2cccc3c2CCCC3)c1	i
CCN(Cc1ccccc1)C(=O)C1CCN(CC2CC=CCC2)CC1 (stereo unspecified)	i
CSc1ccc(Cl)c(C(=O)NCCc2ccc(S(=O)(=O)N3CCCCC3)cc2)c1	i
CC(NC(=O)C(=O)NC1CCCC1)c1ccccc1 (stereo unspecified)	i
Cc1cc(N2CCOCC2)nc(NCc2ccccc2)n1	i
COc1cc([N+](=O)[O-])ccc1NC(=O)c1ccc(C)c(C)c1	i
O=C1NNC2C3CCCCC3C3CCCC1C32 (stereo unspecified)	i
Cc1cc(C=O)c(C)n1-c1ccc(Br)cc1F	+
Cc1ccc(Cl)cc1NC(=O)C1C2C=CC(O2)C1C(=O)O (stereo unspecified)	i
C=CCNC(=O)C(NC(=O)c1ccccc1)=C1CCCCC1	i
Cc1cccc(-c2cc(NC(=O)c3ccccc3[N+](=O)[O-])n[nH]2)c1	i
COc1cccc(CN(C)C2CCN(C)CC2)c1	i
CC(C)(Oc1ccc(Cl)cc1)C(=O)Nc1ccccc1Br	i
CCOc1ccccc1C(=O)NCCNC(=O)c1ccccc1OCC	i
COc1ccc(CCC(C)Nc2ccc(OC)cc2OC)cc1 (stereo unspecified)	i
CCc1ccc(CN2CCCC(CO)C2)cc1 (stereo unspecified)	i
COc1ccc(CNC2CCSC2)cc1 (stereo unspecified)	+
SMILES	Chlamy TAG
CC1CN(CCC(C)c2ccccc2)CC(C)O1 (stereo unspecified)	i
Cc1ccsc1/C=C(\C#N)c1nc(-c2ccc([N+](=O)[O-])cc2)cs1	+
Cc1occc1C(=O)NCc1ccc(F)cc1	i
CCc1ccc(OCCOCCN2CCOCC2)cc1	+
CCSc1ccc(C(=O)Nc2ccc(Cc3ccncc3)cc2)cc1[N+](=O)[O-]	+
CN(C)c1ccc(NC(=O)Nc2ccc3nc(-c4ccccn4)c(-c4ccccn4)nc3c2)cc1	+
O=C(NCCOc1ccccc1)C1CC(=O)N(c2ccc(Cl)cc2)C1 (stereo unspecified)	i
COc1ccc(OC)c(NC(=O)COc2ccccc2Br)c1	i
CC(C)c1ccc(NC(=O)CSc2nnc(NC(=O)c3ccc([N+](=O)[O-])cc3)s2)cc1	i
COc1ccc(S(=O)(=O)N(CC(=O)NC(C)C)c2cc(C)cc(C)c2)cc1OC	+
Cc1ccc(OCCOCCN2CCN(C)CC2)c(I)c1	+
CCOc1ccccc1C(=O)NC1CC1	+
CCC(C)c1ccc(OCCCCN2CCN(C)CC2)cc1 (stereo unspecified)	i
Clc1cc(Br)ccc1OCCCCN1CCCC1	i
